# From PubChem BioAssay (NCATS)
# Results filed as inconclusive are left out. Calls of active or inactive are those of the source. Unless noted, calls follow the shape of the dose curve; as a rule, active = well fitted curve in either direction with a large enough effect (not every such curve was filed as active); inconclusive = small, poorly fitted or top-dose-only effect, or another doubt; inactive = flat fitted curve, though single readings scatter.
# What was measured:
# [1] = target: Lysosomal acid glucosylceramidase (Homo sapiens) (UniProt P04062); assay: Glucocerebrosidase-p2 (AID 348; in the data active = potency below about 10 µM; also: potency is read from the fitted curve at half-maximal effect); conditions: purified GBA, blue fluorogenic substrate, 40 min
# Chain of Lysosomal acid glucosylceramidase (Homo sapiens) (P04062 whole entry, looked up): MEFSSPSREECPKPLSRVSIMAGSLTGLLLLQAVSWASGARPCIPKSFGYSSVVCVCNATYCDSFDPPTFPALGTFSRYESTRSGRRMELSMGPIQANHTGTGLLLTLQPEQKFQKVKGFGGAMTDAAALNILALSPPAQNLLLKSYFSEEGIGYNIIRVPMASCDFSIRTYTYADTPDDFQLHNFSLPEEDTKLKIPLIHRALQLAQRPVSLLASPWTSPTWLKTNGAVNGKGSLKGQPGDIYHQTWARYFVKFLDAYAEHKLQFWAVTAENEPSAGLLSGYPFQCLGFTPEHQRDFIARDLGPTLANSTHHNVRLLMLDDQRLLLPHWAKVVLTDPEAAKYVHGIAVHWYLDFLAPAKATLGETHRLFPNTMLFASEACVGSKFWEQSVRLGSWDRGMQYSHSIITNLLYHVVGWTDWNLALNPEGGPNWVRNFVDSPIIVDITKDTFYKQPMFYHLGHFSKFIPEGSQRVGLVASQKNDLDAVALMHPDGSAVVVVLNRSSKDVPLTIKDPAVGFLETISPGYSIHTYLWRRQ
# Method in brief: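 Normal human glucocerebrosidase (0.2 nM) with blue fluorogenic substrate (80 uM final) in citrate/phosphate pH 5.9 with 10mM sodium taurocholate, 0.01% tween-20; 40 min RT, NaOH/glycine stop; fluorescence Ex 365/Em 440; AC50 from a titration from 0.6 nM upwards.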
# [2] = AP1 Signaling Pathway (AID 357); conditions: ME-180 AP-1-bla reporter, EGF-induced, beta-lactamase ratio, 5 h; at 7.69 µM (top of the series) unless noted;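 also: ME-180 reporter cells stimulated with EGF at its EC50 level; % is scaled to controls: 0 for no effect and ±100 for the full control effect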
# Method in brief: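 Cells are seeded overnight, exposed to compound titrations and an EC50 level of EGF for 5 hours at 37 °C, then loaded with CCF4 dye for 2.5 hours. Beta-lactamase activity under the AP-1 element is read as a blue/green ratio.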
# [3] = target: Cytochrome P450 1A2 (Homo sapiens) (UniProt P05177); assay: p450-cyp1a2 (AID 410; calls by dose curve; also: potency is read from the fitted curve at half-maximal effect;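 as to activity change, negative = inhibition: -100% = full effect of reference inhibitor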); conditions: recombinant CYP1A2, luciferin-ME demethylation, luminescence; series mostly up to 57 µM
# Chain of Cytochrome P450 1A2 (Homo sapiens) (P05177 whole entry, looked up): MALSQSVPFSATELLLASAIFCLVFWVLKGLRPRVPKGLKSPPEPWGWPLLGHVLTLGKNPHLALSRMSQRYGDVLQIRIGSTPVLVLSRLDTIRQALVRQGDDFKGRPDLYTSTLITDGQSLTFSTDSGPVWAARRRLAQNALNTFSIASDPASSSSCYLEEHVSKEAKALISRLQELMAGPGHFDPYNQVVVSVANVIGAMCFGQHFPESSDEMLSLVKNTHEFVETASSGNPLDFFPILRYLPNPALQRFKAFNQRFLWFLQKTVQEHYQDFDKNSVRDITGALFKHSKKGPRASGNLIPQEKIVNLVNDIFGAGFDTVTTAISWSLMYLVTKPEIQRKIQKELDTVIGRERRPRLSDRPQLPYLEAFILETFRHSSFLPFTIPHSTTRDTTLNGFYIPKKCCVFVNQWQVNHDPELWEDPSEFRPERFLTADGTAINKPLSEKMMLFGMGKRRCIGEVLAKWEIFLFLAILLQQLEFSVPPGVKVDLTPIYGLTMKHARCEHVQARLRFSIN
# Method in brief: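 O-Demethylation of luciferin 6' methyl ether by human CYP1A2 is monitored as luciferase luminescence. Substrate sits at Km (100uM); enzyme is 20nM. Values are scaled to 57 uM furafylline as maximal inhibition.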
# [4] = NFAT Signaling Pathway (AID 444); conditions: Jurkat NFAT-bla M1, carbachol, beta-lactamase ratio, 5 h; at 7.69 µM (top of the series) unless noted;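 also: carbachol stimulus at about its EC50 of 1 µM final; % is scaled to controls: 0 for no effect and ±100 for the full control effect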
# Method in brief: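 Jurkat cells with NFAT-driven β-lactamase reporter and co-expressed M1 receptor, stimulated with carbachol (final 1 uM, ~EC50), compound titration, 5 h at 37 °C. CCF4 loaded 1 h at RT; 460/530 nm ratio gave %activity and AC50.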
# [5] = Stat Signaling Pathway (AID 446); conditions: ME-180 (cervical carcinoma) SIE beta-lactamase reporter, IL-6 stimulated, 5 h; at 7.69 µM (top of the series) unless noted;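 also: ME-180 cervical cancer cells given 40 pM IL-6 alongside compound; SIE-controlled beta-lactamase reporter measured as 460/530 nm FRET emission ratio; % is scaled to controls: 0 for no effect and ±100 for the full control effect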
# Method in brief: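 Overnight-plated ME-180 cells bearing a STAT Inducible Element beta-lactamase reporter; 5 h co-exposure to compound and 40 pM IL-6; values normalized to 300 pM IL-6 and 125 nM JAK inhibitor controls.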
# [6] = target: Glucocorticoid receptor (Homo sapiens) (UniProt P04150); assay: GR-GFP Redistribution (AID 450;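 active = compounds whose dose series gives a full or clear partial fitted curve of increased nuclear translocation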; also: potency is read from the fitted curve at half-maximal effect); conditions: U2OS GR-GFP nuclear translocation, laser cytometry, 2 h
# Chain of Glucocorticoid receptor (Homo sapiens) (P04150 whole entry, looked up, the tested form may be a part): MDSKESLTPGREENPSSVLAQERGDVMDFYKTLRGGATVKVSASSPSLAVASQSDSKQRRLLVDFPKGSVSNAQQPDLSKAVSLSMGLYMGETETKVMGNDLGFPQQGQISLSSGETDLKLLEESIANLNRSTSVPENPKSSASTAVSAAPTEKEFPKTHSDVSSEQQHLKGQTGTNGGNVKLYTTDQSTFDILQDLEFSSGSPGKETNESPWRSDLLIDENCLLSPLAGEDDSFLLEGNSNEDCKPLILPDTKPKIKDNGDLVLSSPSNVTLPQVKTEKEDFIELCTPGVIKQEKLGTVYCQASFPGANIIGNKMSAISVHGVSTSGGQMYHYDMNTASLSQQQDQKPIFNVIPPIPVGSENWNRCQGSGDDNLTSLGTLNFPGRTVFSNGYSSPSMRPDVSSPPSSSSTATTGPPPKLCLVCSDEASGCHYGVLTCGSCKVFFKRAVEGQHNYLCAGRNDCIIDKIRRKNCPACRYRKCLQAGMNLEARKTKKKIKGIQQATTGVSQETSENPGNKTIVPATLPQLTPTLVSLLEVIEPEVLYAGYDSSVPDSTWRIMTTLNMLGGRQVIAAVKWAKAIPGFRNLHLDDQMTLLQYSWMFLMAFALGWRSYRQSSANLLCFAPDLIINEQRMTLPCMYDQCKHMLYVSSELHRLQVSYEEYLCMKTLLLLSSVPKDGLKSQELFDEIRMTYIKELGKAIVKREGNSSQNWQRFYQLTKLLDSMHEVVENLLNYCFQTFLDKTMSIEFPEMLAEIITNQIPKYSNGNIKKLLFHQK
# [7] = target: Glucocorticoid receptor (Homo sapiens) (UniProt P04150); assay: GR-EFC Redistribution (AID 451; calls by dose curve; also: potency is read from the fitted curve at half-maximal effect); conditions: CHO-K1 GR-EFC translocation, beta-gal luminescence, 2 h
# Method in brief: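 CHO-K1 cells expressing nuclear EA and GR-ED fragments of b-gal; compounds titrated up to 46 uM final, 2 h at 37 C. GR nuclear translocation read as complemented b-gal luminescence after 1 h RT detection.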
# [8] = target: Mitogen-activated protein kinase 10 (Mus musculus) (UniProt Q61831); assay: JNK3 AlphaScreen Assay (AID 530); conditions: JNK3 lysate, c-Jun phosphorylation; series mostly up to 57.1 µM;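 also: kinase came from lysate of stimulated human HepG2 cells; signal reports phosphorylation of biotinylated GST-cJun 1-79 at Ser73 with 10 µM ATP; % is scaled to controls: 0 for no effect and ±100 for the full control effect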
# Method in brief: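 Activity was read by AlphaScreen after JNK3-containing HepG2 lysate (cytokine pre-activated) phosphorylated biotinylated GST-cJun with 10 uM ATP at room temperature. Phospho-Ser73 cJun antibody with Protein-A acceptor beads provided detection.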
# [9] = target: 3',5'-cyclic-AMP phosphodiesterase 4B (Homo sapiens) (UniProt Q07343); assay: qHTS Assay for Inhibitors of PDE-IV (AID 607; active = well fitted activation curve with a large enough effect in the main read-out, with a control signal flat, not every such curve was filed as active; also: % of control where 0% means no effect); conditions: HEK293 ACTOne CNG channel cells, membrane potential fluorescence; series mostly up to 22.9 µM
# Chain of 3',5'-cyclic-AMP phosphodiesterase 4B (Homo sapiens) (Q07343 whole entry, looked up): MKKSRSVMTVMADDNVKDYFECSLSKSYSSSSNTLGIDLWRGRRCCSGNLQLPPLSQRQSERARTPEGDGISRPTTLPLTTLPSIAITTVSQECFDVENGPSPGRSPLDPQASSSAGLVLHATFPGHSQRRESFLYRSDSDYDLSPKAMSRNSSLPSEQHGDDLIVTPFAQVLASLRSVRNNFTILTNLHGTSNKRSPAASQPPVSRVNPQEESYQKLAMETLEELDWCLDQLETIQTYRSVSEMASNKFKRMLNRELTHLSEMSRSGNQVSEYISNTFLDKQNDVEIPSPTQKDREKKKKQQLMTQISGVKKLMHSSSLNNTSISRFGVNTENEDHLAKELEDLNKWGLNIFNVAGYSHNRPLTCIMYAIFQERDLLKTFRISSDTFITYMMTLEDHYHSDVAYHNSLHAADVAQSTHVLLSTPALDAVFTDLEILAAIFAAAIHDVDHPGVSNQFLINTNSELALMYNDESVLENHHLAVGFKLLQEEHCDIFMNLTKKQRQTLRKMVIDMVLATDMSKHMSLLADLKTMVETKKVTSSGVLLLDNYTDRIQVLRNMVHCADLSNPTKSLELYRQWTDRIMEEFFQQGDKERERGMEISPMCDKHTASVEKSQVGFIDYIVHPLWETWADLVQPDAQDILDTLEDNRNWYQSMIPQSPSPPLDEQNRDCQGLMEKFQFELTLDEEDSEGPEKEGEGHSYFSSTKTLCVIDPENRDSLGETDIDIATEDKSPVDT
# Method in brief: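 Live HEK293 cells with a modified cyclic nucleotide-gated (CNG) channel report intracellular cAMP via membrane-potential dye fluorescence (ex 535/em 590 nm). Endogenous PDE-IV was targeted. Compounds were tested at up to 22.9 uM final; RO 20-1724 100 uM served as control.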
# [10] = target: Cytochrome P450 3A4 (Homo sapiens) (UniProt P08684); assay: qHTS Assay for Activators of Cytochrome P450 3A4 (AID 885; active = well fitted curve in the direction sought with a large enough effect; an effect the other way counts as inactive or inconclusive; also: nearly all actives have a fitted effect of over 65% in size); conditions: recombinant CYP3A4, Luciferin-PPXE luminescence, 60 min; series mostly up to 57.1 µM
# Chain of Cytochrome P450 3A4 (Homo sapiens) (P08684 whole entry, looked up): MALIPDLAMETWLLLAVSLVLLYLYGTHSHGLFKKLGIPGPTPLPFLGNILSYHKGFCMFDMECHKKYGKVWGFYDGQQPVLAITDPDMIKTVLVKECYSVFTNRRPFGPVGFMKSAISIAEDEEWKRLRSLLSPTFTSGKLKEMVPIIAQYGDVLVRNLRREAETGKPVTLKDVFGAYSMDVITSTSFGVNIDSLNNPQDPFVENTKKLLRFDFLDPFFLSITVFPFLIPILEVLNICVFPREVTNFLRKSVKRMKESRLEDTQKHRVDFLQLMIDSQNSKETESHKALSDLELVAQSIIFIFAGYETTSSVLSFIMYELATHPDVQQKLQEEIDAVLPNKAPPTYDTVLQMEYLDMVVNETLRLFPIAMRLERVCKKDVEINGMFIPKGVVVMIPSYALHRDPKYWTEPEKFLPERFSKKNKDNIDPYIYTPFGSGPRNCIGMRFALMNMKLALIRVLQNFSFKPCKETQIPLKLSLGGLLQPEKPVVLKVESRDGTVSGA
# Method in brief: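 Using 20nM recombinant human CYP3A4 in potassium phosphate (200mM), substrate Luciferin-PPXE at 25uM, luminescent luciferin detection followed a 60-min RT NADPH reaction; data scaled to 57 uM ketoconazole.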
# [11] = Counterscreen qHTS for small molecule stabilizers of the endoplasmic reticulum resident proteome: GLuc-NoTag assay (AID 1508627; active = well fitted curve in the direction sought with a large enough effect; an effect the other way counts as inactive or inconclusive; also: potency is read from the fitted curve at half-maximal effect;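 as to activity change, negative = inhibition: 0% = thapsigargin alone and -100% = DMSO vehicle control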); conditions: Gaussia luciferase NoTag secretion counterscreen, luminescence, thapsigargin 100 nM for final 4 h; series mostly up to 76.4 µM
# Method in brief: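 Counterscreen line: SH-SY5Y-GLuc-NoTag. Seed, 5 h; compound, 19 h; thapsigargin 100 nM, 4 h; 37C/5% CO2. Readout: secreted GLuc luminescence, coelenterazine 0.07x final, no lysis.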
# [12] = target: Cytochrome P450 3A4 (Homo sapiens) (UniProt P08684); assay: qHTS Assay for Inhibitors and Substrates of Cytochrome P450 3A4 (AID 884; active = well fitted curve in the direction sought with a large enough effect; an effect the other way counts as inactive or inconclusive; also: potency is read from the fitted curve at half-maximal effect; nearly all actives have a fitted effect of over 50% in size); conditions: recombinant CYP3A4, Luciferin-PPXE luminescence; series mostly up to 57.1 µM
# Method in brief: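 Luminescent readout of luciferin produced by CYP3A4 (20 nM) dealkylation of Luciferin-PPXE, 25 uM (its KM). NADPH-driven reaction ran 60 min at RT after 10 min compound preincubation; data scaled to 57 uM ketoconazole as 100% inhibition.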
# [13] = Confirmation and Secondary Assay for Modulators of Hemoglobin Beta Chain Splicing at IVS2 654 locus (AID 910; active = well fitted curve in the direction sought with a large enough effect; an effect the other way counts as inactive or inconclusive;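 also: HeLa cells stably carrying EGFP split by mutant beta-globin IVS2-654 intron; % of control where 0% means no effect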); conditions: HeLa EGFP-654 splicing reporter, GFP fluorescence, 48 h; series mostly up to 38.3 µM
# Method in brief: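 HeLa cells stably expressing EGFP interrupted by β-globin IVS2-654 intron, seeded overnight in Opti-MEM/2% FCS, then treated 2 days at 37 °C. Restored splicing read as total peak GFP intensity per well by laser scanning cytometry (488 nm excitation, 500–520 nm emission); 500 nM antisense PNA as control.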
# [14] = Confirmation and Secondary Assay for Modulators of Hemoglobin Beta Chain Splicing at IVS2 705 locus (AID 930; active = well fitted curve in the direction sought with a large enough effect; an effect the other way counts as inactive or inconclusive;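 also: HeLa cells stably expressing the EGFP-705 splicing reporter; GFP fluorescence per well restored by corrected splicing of the IVS2-705 intron in EGFP; % of control where 0% means no effect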); conditions: HeLa EGFP-705 splicing reporter, GFP fluorescence, 48 h; series mostly up to 38.3 µM
# Method in brief: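 Assay measures total GFP intensity per well in HeLa EGFP-705 cells after 2 days with compound; mis-splicing normally truncates EGFP, so fluorescence indicates corrected splicing.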
# [15] = target: Ubiquitin carboxyl-terminal hydrolase 1 (Homo sapiens) (UniProt O94782); assay: Inhibitors of USP1/UAF1: Pilot qHTS (AID 504865; active = well fitted curve in the direction sought with a large enough effect; an effect the other way counts as inactive or inconclusive;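 also: rhodamine fluorescence freed from ubiquitin-rhodamine substrate followed over time; top concentration of the series differs between compounds; % is scaled to controls: 0 for no effect and ±100 for the full control effect; nearly all actives have a fitted effect of over 35% in size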); conditions: purified USP1/UAF1, Ub-rhodamine cleavage fluorescence; series mostly up to 54.9 µM
# Chain of Ubiquitin carboxyl-terminal hydrolase 1 (Homo sapiens) (O94782 whole entry, looked up): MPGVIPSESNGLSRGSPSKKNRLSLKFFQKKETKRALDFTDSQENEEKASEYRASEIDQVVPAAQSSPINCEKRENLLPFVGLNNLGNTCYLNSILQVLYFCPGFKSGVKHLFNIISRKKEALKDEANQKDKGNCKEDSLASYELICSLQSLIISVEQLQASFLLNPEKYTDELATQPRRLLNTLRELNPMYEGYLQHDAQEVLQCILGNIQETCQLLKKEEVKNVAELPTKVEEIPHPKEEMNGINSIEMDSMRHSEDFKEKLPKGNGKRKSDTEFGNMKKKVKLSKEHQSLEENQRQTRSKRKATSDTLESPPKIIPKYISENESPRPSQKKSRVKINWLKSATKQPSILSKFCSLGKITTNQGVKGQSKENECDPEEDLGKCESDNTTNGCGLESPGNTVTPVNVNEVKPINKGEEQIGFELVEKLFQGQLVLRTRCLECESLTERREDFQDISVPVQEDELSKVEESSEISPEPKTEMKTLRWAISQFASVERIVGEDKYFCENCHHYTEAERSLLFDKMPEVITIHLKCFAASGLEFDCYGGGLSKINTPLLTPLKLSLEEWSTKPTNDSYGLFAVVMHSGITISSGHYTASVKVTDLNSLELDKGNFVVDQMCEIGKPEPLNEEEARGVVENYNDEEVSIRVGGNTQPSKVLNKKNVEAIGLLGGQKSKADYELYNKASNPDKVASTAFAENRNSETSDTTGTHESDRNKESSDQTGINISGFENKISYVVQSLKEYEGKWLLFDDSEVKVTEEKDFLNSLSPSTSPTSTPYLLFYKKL
# Method in brief: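 Deubiquitinase activity followed as kinetic rhodamine fluorescence release from 150 nM Ub-Rho. 1 nM USP1/UAF1 with compound, after 15 min room-temperature preincubation, in HEPES pH 7.8 buffer containing TCEP, EDTA, BSA and Tween-20.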
# [16] = qHTS Assay for Lipid Storage Modulators (AID 1519; calls by dose curve); conditions: Drosophila S3 cells, BODIPY lipid droplet/cell ratio, laser cytometry, cells loaded with oleic acid; for activity change, negative = inhibition: at 57.5 µM (top of the series)
# Method in brief: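 Cells seeded at 5,000 per well were treated with compounds over a concentration series and loaded with oleic acid (400 uM, as added). Lipid droplet fluorescence (488 nm excitation, 500-530 nm channel) was read by laser-scanning cytometry and normalized to 20 uM Triacsin C.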
# [17] = target: Dual specificity protein kinase CLK4 (Homo sapiens) (UniProt Q9HAZ1); assay: qHTS Assay for Inhibitors of CDC-like Kinase 4 (Kinase-Glo Assay) (AID 1770; active = well fitted curve in the direction sought with a large enough effect; an effect the other way counts as inactive or inconclusive; also: % is scaled to controls: 0 for no effect and ±100 for the full control effect; nearly all actives have a fitted effect of over 65% in size); conditions: recombinant Clk4, Kinase-Glo ATP depletion luminescence; series mostly up to 66.7 µM
# Chain of Dual specificity protein kinase CLK4 (Homo sapiens) (Q9HAZ1 whole entry, looked up): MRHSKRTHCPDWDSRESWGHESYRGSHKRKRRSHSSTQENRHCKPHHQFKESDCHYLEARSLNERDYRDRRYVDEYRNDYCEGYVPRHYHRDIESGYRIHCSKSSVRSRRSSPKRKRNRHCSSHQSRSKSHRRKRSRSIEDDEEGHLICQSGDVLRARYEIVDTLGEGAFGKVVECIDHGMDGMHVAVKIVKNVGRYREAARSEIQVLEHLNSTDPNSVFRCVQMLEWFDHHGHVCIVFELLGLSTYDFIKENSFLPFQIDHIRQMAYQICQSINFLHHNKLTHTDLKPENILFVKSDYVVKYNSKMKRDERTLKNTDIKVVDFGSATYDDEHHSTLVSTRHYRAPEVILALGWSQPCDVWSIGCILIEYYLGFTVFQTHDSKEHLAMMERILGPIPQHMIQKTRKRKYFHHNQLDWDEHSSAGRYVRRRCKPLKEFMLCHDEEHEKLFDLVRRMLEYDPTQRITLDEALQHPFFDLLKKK
# Method in brief: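 Luminescent ATP-depletion read-out (Kinase-Glo) after 4.5 h room-temperature reaction of Clk4 (25 nM final) with RS peptide (100 uM) and ATP (1 uM), pH 7.5 Tris buffer with MgCl2 and DTT.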
# [18] = target: Dual specificity protein kinase CLK4 (Homo sapiens) (UniProt Q9HAZ1); assay: qHTS Assay for Inhibitors of CDC-like Kinase 4 (ADP-Glo Assay) (AID 1771; active = well fitted curve in the direction sought with a large enough effect; an effect the other way counts as inactive or inconclusive; also: % is scaled to controls: 0 for no effect and ±100 for the full control effect; nearly all actives have a fitted effect of over 70% in size); conditions: recombinant CLK4, ADP-Glo luminescence; series mostly up to 80 µM
# Method in brief: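 Compounds are pin-transferred onto substrate mix (100 uM RS peptide, 1 uM ATP), then 25 nM Clk4 is added. After 1 hr at room temperature, ADP-Glo reagent runs 45 min, detection reagent 30 min, then luminescence is read.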
# [19] = target: Dual specificity protein kinase CLK4 (Homo sapiens) (UniProt Q9HAZ1); assay: qHTS Assay for Inhibitors of CDC-like Kinase 4 (ADP-FP Assay) (AID 1795; active = well fitted curve in the direction sought with a large enough effect; an effect the other way counts as inactive or inconclusive;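 also: recombinant human CLK4 phosphorylating RS repeat peptide at 1 µM ATP; % is scaled to controls: 0 for no effect and ±100 for the full control effect; nearly all actives have a fitted effect of over 60% in size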); conditions: Transcreener ADP fluorescence polarization; series mostly up to 50 µM
# Method in brief: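 Kinase activity was measured as ADP production using Transcreener orange tracer (4 nM) and ADP antibody (1 ug/mL) fluorescence polarization, with ADP calculated from a calibration curve. The 1 h reaction contained 6.25 nM Clk4, 1 uM ATP and 100 uM RS peptide at pH 7.5 with Mg2+.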
# [20] = Confirmatory qHTS for small molecule stabilizers of the endoplasmic reticulum resident proteome: Secreted ER Calcium Modulated Protein (SERCaMP) assay (AID 1508628; active = well fitted curve in the direction sought with a large enough effect; an effect the other way counts as inactive or inconclusive; also: % is scaled to controls: 0 for no effect and ±100 for the full control effect; nearly all actives have a fitted effect of over 40% in size); conditions: SERCaMP secreted luciferase ER calcium/proteostasis reporter; series mostly up to 76.3 µM
# Method in brief: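 Reporter secretion upon ER calcium depletion (100 nM thapsigargin, 4 h, 37C) is measured as medium luminescence with coelenterazine, after 16 h compound pretreatment of SH-SY5Y-GLuc-SERCaMP cells; primary at three concentrations up to 38.3 uM, follow-up at 11 (up to 76.6 uM).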
# [21] = Cell Viability qHTS for small molecule stabilizers of the endoplasmic reticulum resident proteome (AID 1508629; active = well fitted curve in the direction sought with a large enough effect; an effect the other way counts as inactive or inconclusive); conditions: cell viability counter-screen, 100 nM thapsigargin for final 4 h
# [22] = target: Cytochrome P450 2C19 (Homo sapiens) (UniProt P33261); assay: qHTS Assay for Inhibitors and Substrates of Cytochrome P450 2C19 (AID 899; active = well fitted curve in the direction sought with a large enough effect; an effect the other way counts as inactive or inconclusive; also: potency is read from the fitted curve at half-maximal effect; nearly all actives have a fitted effect of over 60% in size); conditions: recombinant CYP2C19, luciferin-H EGE luminescence; series mostly up to 57.1 µM
# Chain of Cytochrome P450 2C19 (Homo sapiens) (P33261 whole entry, looked up): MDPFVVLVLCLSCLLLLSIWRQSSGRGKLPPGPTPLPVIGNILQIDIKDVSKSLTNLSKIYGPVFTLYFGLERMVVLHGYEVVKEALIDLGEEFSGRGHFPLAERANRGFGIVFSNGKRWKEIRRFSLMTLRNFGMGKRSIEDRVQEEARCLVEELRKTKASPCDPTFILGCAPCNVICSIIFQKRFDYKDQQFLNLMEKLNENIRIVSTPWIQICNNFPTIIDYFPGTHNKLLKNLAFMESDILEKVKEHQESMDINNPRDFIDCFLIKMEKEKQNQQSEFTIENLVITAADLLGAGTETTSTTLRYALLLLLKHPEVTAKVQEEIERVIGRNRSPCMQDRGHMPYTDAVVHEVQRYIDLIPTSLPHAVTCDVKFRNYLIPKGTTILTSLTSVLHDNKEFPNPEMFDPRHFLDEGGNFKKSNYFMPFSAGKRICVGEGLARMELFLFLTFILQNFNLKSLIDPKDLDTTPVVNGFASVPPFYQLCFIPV
# Method in brief: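 Signal comes from luciferase acting on luciferin released by CYP2C19-mediated hydroxylation of Luciferin-H EGE, 10uM (KM). Assay mix: 5nM enzyme, 50mM KPO4; 60 min at 37C with NADPH regeneration. Data normalized against 57uM ketoconazole.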
# [23] = measured here: cell count channel max response
# [24] = measured here: lipid channel max response
compound,measurement,setting,value
COc1ncc2nc(CCc3ccccc3)c(=O)n(C3CC3)c2n1,Potency,[1],> 11.4 µM (inactive)
same,"activity change, negative = inhibition",[2],-0.42% (inactive)
same,Potency,[3],3.16 µM (active)
same,"activity change, negative = inhibition",[4],0.053% (inactive)
same,"activity, negative = inhibition",[5],-2.79% (inactive)
same,Potency,[6],> 9.22 µM (inactive)
same,Potency,[7],> 46 µM (inactive)
same,outcome,[8],inactive
same,Potency,[9],inactive
same,Potency,[10],inactive
same,Potency,[11],inactive
COc1ccccc1-c1ccc2ncnc(N3CCN(C)CC3)c2c1,"activity change, negative = inhibition",[2],2.3% (inactive)
same,Potency,[3],3.16 µM (active)
same,"activity change, negative = inhibition",[4],4.65% (inactive)
same,"activity, negative = inhibition",[5],2.98% (inactive)
same,Potency,[6],> 46 µM (inactive)
same,Potency,[7],> 46 µM (inactive)
same,outcome,[8],inactive
same,Potency,[9],inactive
same,Potency,[12],3.16 µM (active)
same,outcome,[13],inactive
same,outcome,[14],inactive
same,Potency,[15],inactive
same,Potency,[11],44.7 µM (active)
O=c1cnc2cnc(N3CCNCC3)nc2n1Cc1ccc(F)cc1,Potency,[1],> 11.4 µM (inactive)
same,"activity change, negative = inhibition",[2],-15.8% (inactive)
same,Potency,[3],15.8 µM (active)
same,"activity, negative = inhibition",[5],-2.57% (inactive)
same,Potency,[6],> 9.22 µM (inactive)
same,Potency,[7],> 46 µM (inactive)
same,outcome,[8],inactive
same,Potency,[9],inactive
same,Potency,[12],7.94 µM (active)
same,Potency,[10],inactive
same,"activity change, negative = inhibition",[16],7.02% (inactive)
same,max response,[16]; [23],22.7%
same,max response,[16]; [24],28.6%
same,Potency,[17],inactive
same,Potency,[18],inactive
same,Potency,[19],inactive
same,Potency,[15],inactive
same,Potency,[11],inactive
COCCn1c(=O)c(CCc2ccccc2)nc2cnc(N3CCNCC3)nc21,"activity change, negative = inhibition",[2],-4.91% (inactive)
same,"activity change, negative = inhibition",[4],10.2% (inactive)
same,"activity, negative = inhibition",[5],-1.73% (inactive)
same,Potency,[6],> 9.22 µM (inactive)
same,Potency,[7],> 46 µM (inactive)
same,outcome,[8],inactive
same,Potency,[9],inactive
same,Potency,[11],inactive
O=C(c1cc(C(F)(F)F)cc(C(F)(F)F)c1)N1CCC2(CC1)CN(c1ccccn1)C2,Potency,[1],0.37 µM (active)
same,"activity change, negative = inhibition",[2],-8.97% (inactive)
same,Potency,[3],inactive
same,"activity, negative = inhibition",[5],-17.5% (inactive)
same,outcome,[8],inactive
same,Potency,[9],inactive
same,Potency,[20],inactive
same,max response,[21],-18% (inactive)
O=S(=O)(c1ccccc1)N1CCC[C@@]2(CCN(c3ccncc3)C2)C1,Potency,[1],> 11.4 µM (inactive)
same,"activity change, negative = inhibition",[2],-6.47% (inactive)
same,Potency,[3],inactive
same,"activity, negative = inhibition",[5],0.894% (inactive)
same,Potency,[7],> 46 µM (inactive)
same,outcome,[8],inactive
same,Potency,[9],inactive
same,Potency,[12],3.98 µM (active)
same,Potency,[22],0.398 µM (active)
same,"activity change, negative = inhibition",[16],0.287% (inactive)
same,max response,[16]; [23],4.65%
same,max response,[16]; [24],6.49%
same,Potency,[11],inactive
